The sequences below were run against C6orf48 (assay: pooled miR-30 sensor sort-seq; sequence = guide strand). Conditions: shRNA.
TTAGGATATGCCCAGCACCAGG gave a sensor-assay potency score (higher = more potent) of -1.71.
TATTGTGTCAGCAAATTCCATA showed a sensor-assay potency score (higher = more potent) of -0.54.
Work on TGACAGCTGCTCACACAGGATA yielded a sensor-assay potency score (higher = more potent) of -1.51.
TGTCAGCAAATTCCATAGCAAG showed a sensor-assay potency score (higher = more potent) of -1.37.
AAGTTCTTAGGATATGCCCAGC gave a sensor-assay potency score (higher = more potent) of -0.846.
In the case of TAAGTTCTTAGGATATGCCCAG, the sensor-assay potency score (higher = more potent) is reported as -0.415.
TCAAGTTGCAGGAATCACTGTC showed a sensor-assay potency score (higher = more potent) of 0.907.
In the case of TCACACAGGATAATACAGGAAA, the sensor-assay potency score (higher = more potent) is reported as -0.815.
Work on ATATTGTGTCAGCAAATTCCAT yielded a sensor-assay potency score (higher = more potent) of -1.29.
ATAGCAAGGAAGGAGAACAGGC showed a sensor-assay potency score (higher = more potent) of -1.07.
AGTTGCAGGAATCACTGTCTAA was tested, and the sensor-assay potency score (higher = more potent) was -1.7.
TTCCATAGCAAGGAAGGAGAAC gave a sensor-assay potency score (higher = more potent) of -0.82.

Each sequence was assayed against C6orf58 in the same assay as above. Conditions: shRNA.
Sequence TTCTGTACAAAGATAACCTATA has a sensor-assay potency score (higher = more potent) of -1.09.
Sequence TATGATTTTATACATCCCCATT has a sensor-assay potency score (higher = more potent) of -1.55.
TTTATCCACATTGTCAAGCATA gave a sensor-assay potency score (higher = more potent) of -1.01.
TTACACCAGAATCAACCGCAGC gave a sensor-assay potency score (higher = more potent) of -1.25.
TAGATTTATCCACATTGTCAAG showed a sensor-assay potency score (higher = more potent) of -1.66.
TATTCTGTTCATTATCTGGTGC gave a sensor-assay potency score (higher = more potent) of -0.148.
TAATTCATTAATCATTTCCTGA showed a sensor-assay potency score (higher = more potent) of -0.771.
TTGGATCAGCTAATCTGCCTGT gave a sensor-assay potency score (higher = more potent) of 0.319.
With TAGAATAATAATCATATCTGTC the sensor-assay potency score (higher = more potent) was -0.538.
TTACTGATTGTCAAGTTCGAGT was tested, and the sensor-assay potency score (higher = more potent) was -0.967.
For TTTCTGTACAAAGATAACCTAT, the sensor-assay potency score (higher = more potent) was -0.334.

From the OligoGym collection
Note: reference of the scale not given here.
